# Compound activity deposited in PubChem by National Center for Advancing Translational Sciences (NCATS).
# Eya2 phos inh: qHTS Assay for Inhibitors of the Phosphatase Activity of Eya2; hit rate 0.006% among 330,000; Potency, µM (series often up to 76.9 µM), for the others: at the highest dose activity, negative = inhibition, usual class: inhibitors; AID 488837, 2010; recombinant Eya2, OMFP fluorescence dephosphorylation (OMFP is methylfluorescein phosphate); Protein phosphatase EYA2 (Homo sapiens), O00167; further: potency means the concentration at half of the fitted maximal effect; on the % scale 0 is the no-effect control and ±100 the full control effect
# Target sequence (O00167 whole entry, looked up): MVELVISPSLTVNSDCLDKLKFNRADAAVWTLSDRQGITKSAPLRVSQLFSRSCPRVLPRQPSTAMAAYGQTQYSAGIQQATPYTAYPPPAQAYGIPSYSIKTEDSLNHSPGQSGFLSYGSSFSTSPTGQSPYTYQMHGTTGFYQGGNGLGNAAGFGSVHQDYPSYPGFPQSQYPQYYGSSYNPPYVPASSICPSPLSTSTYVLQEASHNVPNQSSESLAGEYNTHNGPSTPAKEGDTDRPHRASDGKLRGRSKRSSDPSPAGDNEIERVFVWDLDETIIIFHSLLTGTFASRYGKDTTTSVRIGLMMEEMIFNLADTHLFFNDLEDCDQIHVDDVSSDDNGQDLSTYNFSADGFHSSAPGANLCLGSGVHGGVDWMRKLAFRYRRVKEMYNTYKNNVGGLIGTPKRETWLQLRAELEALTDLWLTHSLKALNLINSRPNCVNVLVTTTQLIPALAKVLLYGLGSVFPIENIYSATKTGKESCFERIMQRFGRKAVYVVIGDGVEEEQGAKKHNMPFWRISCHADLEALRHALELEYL
#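 Eya2 protein (added as 0.2 uM solution) was preincubated with compound for 10 min at ambient temperature in 50 mM HEPES pH 7.5, 50 mM NaCl, 5 uM MgCl2, 0.05% BSA, 1 mM DTT. OMFP (added at 50 uM) then reacted 10 min; fluorescence read at 485/525 nm.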
# TSHR antagonist: Antagonists of the Thyroid Stimulating Hormone Receptor: HTS campaign; Thyrotropin receptor (Homo sapiens), P16473; TSHR-expressing cells, TSH-stimulated cAMP HTRF, 2 h; stronger effect = lower value; activity change, negative = inhibition, % at 11.5 µM; hit rate 0.2% among 330,000;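 active means activity change below a set negative limit, meaning inhibition stronger than a set level, cut at about -70% in these data; inconclusive means activity change between two set negative limits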; further: on the % scale 0 is the no-effect control and ±100 the full control effect
#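 TSHR-expressing cells were treated with compounds, then stimulated with TSH at EC80 (4nM final) for 2 hours at 37 deg C. Cellular cAMP was measured by HTRF competition between lysate cAMP and cAMP-d2 for a cryptate-labelled anti-cAMP antibody.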
# TexasRed fluor: Total Fluorescence Counterscreen for Inhibitors of the Interaction of Thyroid Hormone Receptor and Steroid Receptor Coregulator 2; TRb/SRC2 Texas Red total fluorescence interference; Potency, µM (top dose mostly 106 µM), for the others: at the highest dose fluorescence change, negative = quenching; hit rate 0.29% among 280,000; active means well fitted curve in either direction with a large enough effect; inconclusive means small, poorly fitted or top-dose-only effect; further: potency means the concentration at half of the fitted maximal effect; on the % scale 0 is the no-effect control and ±100 the full control effect
#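 Flags fluorescent or light-absorbing compounds by total fluorescence, S + 2P, at 555 nm excitation and 632 nm emission. Mixture: 20 nM Texas Red SRC2 peptide, 0.6 uM human TRb LBD, 1 uM T3, 5% DMSO; compound exposure 5 h at ambient temperature.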
# TRb SRC2 PPI: qHTS for Inhibitors of the Interaction of Thyroid Hormone Receptor and Steroid Receptor Coregulator 2; TRbeta-SRC2 peptide binding, fluorescence polarization; receptor liganded with 1 µM T3; Potency, µM (doses to about 106 µM), for inactives: at the highest dose activity change, negative = inhibition, most hits filed as inhibitors; hit rate 0.065% among 280,000; AID 1469, 2008;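 further: potency means the concentration at half of the fitted maximal effect; plate controls were bound peptide for no effect and peptide without receptor for full effect; nearly all actives have a fitted effect of over 50% in size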
#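 Quantitative HTS by FP: 0.6 uM TRb LBD, 20 nM labeled SRC2 20-mer, 1 uM T3, 5% DMSO; 5 hr ambient incubation; % activity per concentration and potencies from concentration series.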
# USP2a block: qHTS Assay for Inhibitors of Ubiquitin-specific Protease USP2a Using CHOP2 as the Reporter; Ubiquitin carboxyl-terminal hydrolase 2 (Homo sapiens), O75604; USP2 core, Ub-CHOP2 coupled fluorogenic reporter, 485/531; Potency, µM (titrated, usually from 38.3 µM), for the others: at the highest dose activity change, negative = inhibition, most hits filed as inhibitors; hit rate 0.01% among 330,000;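 further: potency means the concentration at half of the fitted maximal effect; plate controls were DMSO wells for no effect and full inhibition by NEM control for full effect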
#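 Deubiquitinase activity read as fluorescence (485/531 nm) after Ub-CHOP2 cleavage activates the enterokinase reporter on its substrate; USP2 core 10nM, Ub-CHOP2 and substrate 25nM each, 30min compound preincubation then 60min RT; data normalized to NEM, curves fitted.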
# CBFb RUNX1 block: qHTS Assay for Compounds Blocking the Interaction Between CBF-beta and RUNX1 for the Treatment of Acute Myeloid Leukemia; Potency, µM (titrated, usually from 59.8 µM), for the others: top-dose activity, negative = inhibition, most hits filed as inhibitors; AlphaScreen CBFb-His/RUNX1-biotin binding, biochemical; 230,000 tested, under 10 active; further: % of control where 0% means no effect
#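 His-tagged CBF-beta and biotinylated RUNX1 (30 nM each) were premixed 20 min at room temperature, exposed to compound for 15 min, then given nickel-chelate and streptavidin AlphaScreen beads (50 ng each). After 90 min, AlphaScreen signal was read.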
# Starred values were filed as active, the others as inactive; ? = inconclusive; / = no result shown; ! = not confirmed by another sample; [ ] = another dose, or the depositor's remark. In the library only some 0.38% were active in any assay of this set; here they are far more common. Unless noted, the call rests on the fitted dose curve; in most records, active means well fitted curve in the direction sought with a large enough effect; inconclusive means small, poorly fitted or top-dose-only effect, or another doubt; inactive means no such curve, though single readings can be large; an effect the other way counts as inactive or inconclusive.
SMILES,Eya2 phos inh,TSHR antagonist,TexasRed fluor,TRb SRC2 PPI,USP2a block,CBFb RUNX1 block
COc1ccc(-n2cccc2/C=C2/NC(=O)N(c3cccc(Cl)c3)C2=O)cc1,-8%,2,1%,0%,0%,-6%
CC(C)Oc1ccc(C(=O)NCCNC(=O)c2ccco2)cc1,9%,-94*,/,/,0%,/
CCN(CC)c1cc2c(cc1F)c(=O)c(S(=O)(=O)c1ccccc1)cn2Cc1ccccc1,/,/,-16%,-1%,/,/
COc1ccc(C(=O)Nc2ccc(NC(=O)c3cccs3)cc2)cc1OC,/,/,-7%,-6%,/,/
CCc1ccc(NC(=O)C(=O)NCC(c2cccnc2)N2CCN(c3ccc(F)cc3)CC2)cc1 (stereo not given),/,/,100µM*[quencher],-18%,/,/
COc1ccc(CNC(=O)COC(=O)Cc2ccc(Cl)cc2Cl)cc1,1%,37,35µM*[quencher],?,1%,-7%
COc1ccccc1NC(=O)CSc1nnc(-c2nonc2NC(C)=O)n1-c1ccccc1,/,/,2%,0%,/,/
CCc1ccc(/C=C/C(=O)c2cc(Br)ccc(=O)c2O)cc1,-2%,-87*,-8%,-20%,0%,-27%
COCCNC(=O)C(c1ccc(O)cc1)N(Cc1ccccc1)C(=O)CCC(=O)Nc1nccs1 (stereo not given),-5%,-3,/,/,-2%,/
CC(=O)c1sc(Nc2nc3cc4c(cc3s2)OCO4)nc1C,11%,-12,-2%,0%,-1%,11%
Nc1c(C(=O)Nc2nc3ccccc3s2)sc2nc(-c3cccs3)ccc12,6%,-24,32µM*[quencher],?,2%,-1%
COc1cc(C(C(=O)NCc2ccccc2)N(C(=O)c2snc(C(N)=O)c2N)C2CCCC2)cc(OC)c1OC (stereo not given),11%,-108*,/,/,0%,/
O=C1/C(=C\c2cc([N+](=O)[O-])ccc2O)SC(=S)N1Cc1ccc(Cl)cc1,?,-83*,/,/,3%,/
Cc1ccc(CN(Cc2ccco2)C(=O)COc2ccc(C(C)C)cc2)cc1,/,/,0.0006µM*[quencher],?,/,/
CCCCOc1ccc(C(=O)N2CCN(CCc3ccncc3)CC2)cc1,/,/,6.3µM*[quencher],-11%,/,/
CN(CC(=O)Nc1ccccc1C(F)(F)F)Cc1c(O)ccc2ccccc12,5%,-99*,/,/,3%,/
NS(=O)(=O)c1ccc(CNC(=O)CCS(=O)(=O)Cc2ccccc2)cc1,5%,-79*,/,/,2%,/
O=C(CCCCn1c(=O)c2ccccc2n(CC(=O)Nc2ccccc2)c1=O)NCc1ccccc1Cl,/,/,-12%,1%,/,/
Cc1cccc(/C=C/C(=O)c2cc(Br)ccc(=O)c2O)c1,22%,-88*,-7%,-19%,-2%,?
COc1ccc(CNC(=O)c2cnc3sc(N4CCOCC4)nn3c2=O)cc1,/,/,501µM*[quencher],-9%,/,/
CC(C)N1CC2=C(OC(N)=C(C#N)C2c2cccnc2)/C(=C/c2cccnc2)C1 (stereo not given),-4%,0,45µM*[fluorescent],45µM*,-1%,1%
CN(CC(=O)NCc1ccc(F)cc1)S(=O)(=O)c1ccc2[nH]c3c(c2c1)CCCC3,/,/,18µM*[quencher],-7%,/,/
COc1ccc(N2CCN(C(=O)CN3C(=O)COc4ccc(S(=O)(=O)N5CCC(C)CC5)cc43)CC2)cc1,/,/,-2%,-2%,/,/
O=C(CCN1C(=O)/C(=C/c2ccccc2Cl)SC1=S)Nc1cccnc1,6%,-44,/,/,-2%,/
c1ccc(B(c2ccccc2)c2ccccc2)cc1,/,/,1%[201 µM],2%[201 µM],/,/
SMILES,Eya2 phos inh,TSHR antagonist,TexasRed fluor,TRb SRC2 PPI,USP2a block,CBFb RUNX1 block
CCCCC(CC)COP(=O)(O)OCC(CC)CCCC (stereo not given),/,/,0%[201 µM],2%[201 µM],/,/
O=C(CCCN1C(=O)/C(=C/c2ccccc2Cl)SC1=S)Nc1cccnc1,5%,-72*,/,/,4%,/
C=Cc1ccc(P(c2ccccc2)c2ccccc2)cc1,/,/,3%[201 µM],11%[201 µM],/,/
CCC(=O)N1CCCc2cc(S(=O)(=O)N3CCC(C(=O)NC4CCC(C)CC4)CC3)ccc21 (stereo not given),/,/,-2%,1%,/,/
O=c1[nH]c(=O)c2[nH]cnc2[nH]1,/,/,-1%[201 µM],5%[201 µM],/,/
Cc1ccc(C(=O)c2ccccc2)cc1,/,/,3%[201 µM],5%[201 µM],/,/
CC(C)([CH2][Sn]([CH2]C(C)(C)c1ccccc1)([CH2]C(C)(C)c1ccccc1)[O][Sn]([CH2]C(C)(C)c1ccccc1)([CH2]C(C)(C)c1ccccc1)[CH2]C(C)(C)c1ccccc1)c1ccccc1,/,/,1%,0%,/,15%
NC(=NCc1ccc(Cl)cc1Cl)NC(=O)c1nc(Cl)c(N)nc1N,/,/,-3%,0%,/,-16%
CCCCNC(=O)Cn1c(=O)n(C)c2ccccc21,6%,6,-2%,6%,-2%,-3%
Cc1nn(-c2ccccc2)c(Cl)c1/C=C1\SC(=S)NC1=O,-3%,-79*,-3%,-16%,1%,-23%
CN1CCN(C(=O)Cn2c(-c3cccs3)cc3cc(Cl)ccc32)CC1,/,/,112µM*[quencher],-28%,/,/
CCS(=O)(=O)c1ccc(N=Nc2ccc(O)c3ncccc23)c(OC)c1,-23%,1,-6%,10%,-9%,/
CCN1C(=O)c2ccccc2S(=O)(=O)c2ccc(C(=O)NCc3ccccc3Cl)cc21,/,/,1%,-6%,/,/
CC1=C(c2ccc(C)c(C)c2)S(=O)(=O)N=C1N1CCC(C(=O)N2CCCCC2)CC1,/,/,562µM*[quencher],-20%,/,/
O=C(Nc1ccc(Cl)cc1)c1cc2c(cc1O)[nH]c1ccccc12,-28%,-110*,-12%,-2%,0%,27%
NC(=O)C1CCN(c2nc(-c3ccccc3Cl)cs2)CC1,/,5,/,/,/,/
O=C(c1cnc2c(c1)COc1ccc(Cl)cc1-2)c1ccccc1O,2%,-9,7.9µM*![quencher],-15%,-1%,-3%
COc1ccc(NS(=O)(=O)c2cn(C)cn2)cc1Cl,14%,-142*,/,/,-3%,/
COc1ccc(NC(=O)CC(C)S(=O)(=O)c2ccc3c(c2)NC(=O)CO3)cc1OC (stereo not given),/,/,-4%,-2%,/,/
CCCSc1nsc(NC(=O)C(c2ccccc2)c2ccccc2)n1,2%,-80*,0%,10%,-14%,3%
